Screening results deposited in PubChem by several laboratories.
ABHD5-PLIN5 inh: ABHD5-PLIN5 interaction inhibitors, primary screen, cell lysate, split luciferase complementation, luminescence; Split G. princeps luciferase complementation, 4 h; inhibition, % at 4 µM; hit rate 0.78% among 360,000; AID 602281, 2012;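 active means inhibition above the mean inhibition across every tested compound plus 3 SD, cut at about 22% in these data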;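 further: 0% = DMSO only wells and the 100% control is not disclosed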
Target sequence (Q00G26 whole entry, looked up): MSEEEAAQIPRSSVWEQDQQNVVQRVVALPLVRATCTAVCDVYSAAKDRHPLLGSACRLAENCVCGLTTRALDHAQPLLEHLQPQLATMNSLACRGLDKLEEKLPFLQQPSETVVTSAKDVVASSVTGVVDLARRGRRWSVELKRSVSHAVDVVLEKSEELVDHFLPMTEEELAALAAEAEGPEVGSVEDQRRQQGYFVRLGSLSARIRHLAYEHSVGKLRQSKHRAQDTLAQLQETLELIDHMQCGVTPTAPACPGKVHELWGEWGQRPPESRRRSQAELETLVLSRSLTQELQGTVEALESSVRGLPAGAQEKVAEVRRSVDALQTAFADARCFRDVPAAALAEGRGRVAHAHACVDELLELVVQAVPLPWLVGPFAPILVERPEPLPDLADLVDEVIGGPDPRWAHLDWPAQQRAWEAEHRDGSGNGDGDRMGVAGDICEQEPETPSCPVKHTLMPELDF
Target sequence (Q8WTS1 whole entry, looked up): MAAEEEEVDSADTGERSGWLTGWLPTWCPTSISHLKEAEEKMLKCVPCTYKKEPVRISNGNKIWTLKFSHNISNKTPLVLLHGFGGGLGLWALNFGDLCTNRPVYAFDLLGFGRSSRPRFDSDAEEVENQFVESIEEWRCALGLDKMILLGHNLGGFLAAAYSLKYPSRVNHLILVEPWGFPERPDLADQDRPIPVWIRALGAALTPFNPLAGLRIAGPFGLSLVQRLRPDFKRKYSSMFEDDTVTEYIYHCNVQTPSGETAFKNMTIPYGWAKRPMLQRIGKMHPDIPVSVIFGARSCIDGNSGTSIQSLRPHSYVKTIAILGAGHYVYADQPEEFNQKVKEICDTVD
Mdm2 MdmX PPI: inhibitors of human Mdm2-MdmX association, primary screen, cell-based, luminescence, split luciferase, SaOS-2, uHTS. hit rate 3% among 330,000. AID 485346, 2010. inhibition, % at 8 µM. SaOS-2 split-luciferase Mdm2/MdmX complementation. Protein Mdm4 (Homo sapiens) + E3 ubiquitin-protein ligase Mdm2 (Homo sapiens), …;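 active means inhibition of at least 50% at 8 µM in the primary screen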
Peg3 promoter: Peg3 promoter-driven luciferase inhibitors, primary screen, cell-based, HeLa, luciferase luminescence. hit rate 1.7% among 360,000. inhibition, % at 20 µM. HeLa PEG-Prom luciferase reporter, overnight. AID 588405, 2011;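 active means inhibition of at least 50% at 20 µM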
HIF-2a inh: HIF-2a reporter inhibitors, primary screen, luminescence, 786-0 RCC cells; 786-0 RCC cells HIF-2a reporter, luciferase luminescence, overnight; AID 624352, 2012; inhibition, % at 18.8 µM; hit rate 0.72% among 360,000;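 active means inhibition of the luminescence signal of 40% or more relative to plate controls, in a single-dose primary screen at 18.75 µM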
CF NFkB block: inhibitors of PAF-induced NF-kB signaling, primary screen, cell-based, GFP fluorescence, uHTS | inhibition, % at 5 µM | KKLEB NF-kB-GFP reporter, GFP fluorescence overnight | hit rate 0.86% among 360,000;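 active means at least 50% inhibition at 5 µM, scaled per plate between neutral and stimulator controls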;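 further: PAF is a Pseudomonas aeruginosa culture filtrate used as stimulus; plate controls were PAF-stimulated DMSO wells for no effect and unstimulated DMSO wells for full effect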
KKLEB cytotox: cytotoxicity in KKLEB CF airway cells, primary screen, cytotoxicity control for CF NF-kB inhibitor project, cell-based, uHTS, fluorescence assay plates | KKLEB CF airway cells viability, ATPlite luminescence, overnight; active compounds read low; cells stimulated with P. aeruginosa culture filtrate | activity change (cytotoxicity), % at 5 µM | hit rate 0.36% among 360,000 | AID 602141, 2011;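 active means corrected activity change at or below -50% at 5 µM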
Mdm2 MdmX conf-1: Mdm2-MdmX complex disruptors, retested hits, confirmation, luminescence, single concentration; shares compounds with Mdm2 MdmX PPI; Mdm2-MdmX binding, luminescent assay; inhibition, % at 8 µM; hit rate 55% among 10,000
FLuc counter: full-length luciferase signal inhibition, confirmation, counter-screen for Mdm2/MdmX interaction inhibitor project, cell-based, single concentration, SaOS-2; shares compounds with Mdm2 MdmX PPI; AID 504607, 2011; SaOS-2 full-length luciferase counterscreen, luminescence; inhibition, % at 8 µM; hit rate 77% among 6,200;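 active means mean inhibition at 8 µM reaching about 37%, which flags the compound as non-specific, limit read from the data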;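 further: p53-null SaOS-2 cells with luciferase driven by a doxycycline-inducible promoter; compound on cells about two nights before reading with doxycycline added after day one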
CF NFkB inh conf: inhibitors of PAF-induced NF-kB signaling, retest, confirmation, cell-based, GFP fluorescence, single concentration. shares compounds with CF NFkB block. KKLEB CF airway cells, overnight. inhibition, % at 5 µM. hit rate 64% among 1,300;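 further: stimulus PAF is a Pseudomonas aeruginosa filtrate and not platelet activating factor; plate controls were DMSO wells with stimulus for no effect and unstimulated DMSO wells for full effect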
ABHD5-PLIN5 conf: ABHD5-PLIN5 interaction inhibitors, confirmation, biochemical, luminescence. shares compounds with ABHD5-PLIN5 inh. hit rate 67% among 2,200. inhibition, % at 4 µM; in the data active means inhibition above about 23%;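 further: 0% = DMSO vehicle wells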
HNF4 split-luc: HNF4 dimerization inhibitors, counter-screen for ABHD5-PLIN5 interaction inhibitor project, biochemical, split-luciferase complementation, luminescence. AID 651674, 2012. shares compounds with ABHD5-PLIN5 inh. hit rate 77% among 2,200. inhibition, % at 4 µM;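 active means mean inhibition across replicate wells exceeding the computed hit threshold, cut at about 13% in these data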;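 further: light from luciferase halves that rejoin when HNF4 fusion proteins dimerize; 0% = DMSO only wells and the 100% control is not given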
Mdm2 MdmX conf-2: retested Mdm2-MdmX interaction blockers, confirmation, cell-based, luminescence, single concentration, set 2; shares compounds with HIF-2a inh; SaOS-2 split-luciferase Mdm2/MdmX complementation; inhibition, % at 8 µM; hit rate 99% among 740; AID 504601, 2011;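 active means mean inhibition of the luminescence signal across two replicates at or above 26 percent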
HIF-2a conf: HIF-2a reporter inhibitor retest, confirmation, luminescence, 786-0 RCC cells. shares compounds with HIF-2a inh. HIF-2a luciferase reporter luminescence, overnight. inhibition, % at 18.8 µM. hit rate 56% among 1,800;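 active means mean inhibition across four replicates of at least 40 percent at the single tested concentration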
HIF-1a counter: HIF-1a luciferase reporter signal reduction – MiaPaCa-2 cells, single concentration, counter-screen for HIF-2a inhibitor project, confirmation; MiaPaCa-2 HIF-1a luciferase reporter, desferoxamine, overnight; inhibition, % at 18.8 µM; shares compounds with HIF-2a inh; AID 651589, 2012; hit rate 72% among 1,800;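 active means mean inhibition of the reporter signal across four replicates at the single tested dose of 50% or more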
Active calls of the source: *; . = no result shown. In the library only some 4.6% were active in any assay of this set; here they are far more common. Unless noted, no stated cut-off is given here; in the data, active means inhibition above about 40%; inactive means the rest.

SMILES	ABHD5-PLIN5 inh	Mdm2 MdmX PPI	Peg3 promoter	HIF-2a inh	CF NFkB block	KKLEB cytotox	Mdm2 MdmX conf-1	FLuc counter	HIF-2a conf	HIF-1a counter	others
O=C(N/N=C/c1sc(N2CCOCC2)nc1-c1ccccc1)c1ccc(O)cc1	2	-12	4	-16	-14	4	.	.	.	.
Cc1cccc(C(=O)Nc2ccc(C(=O)/C=C/c3ccncc3)cc2)c1	91*	97*	102*	88*	24	5	11	.	-77	105*
Cn1cc(Br)c(C(=O)Nc2sc3c(c2C#N)CCC3)n1	1	-23	-98	-128	-8	8	.	.	.	.
CSc1ccc(CCNC(=O)CCc2nnc3ccc(N4CCC5(CC4)OCCO5)nn23)cc1	10	21	-8	-17	-36	12	.	.	.	.
c1cncc(CNc2ncnc3ccc(-c4ccoc4)cc23)c1	3	70*	19	11	80*	0	69*	51*	.	.	CF NFkB inh conf=88*;Mdm2 MdmX conf-2=87*
CC(=O)N1CCN(c2ccc(NC(=O)c3ccc([N+](=O)[O-])o3)cc2Cl)CC1	-4	69*	101*	88*	62*	-27	68*	27	52*	83*	CF NFkB inh conf=8
Cc1[nH]c2ccccc2c(=O)c1C(=O)/C=C/c1ccccc1	32*	100*	105*	90*	60*	-28	100*	52*	85*	105*	CF NFkB inh conf=46*;ABHD5-PLIN5 conf=63*;HNF4 split-luc=56*;Mdm2 MdmX conf-2=103*
COc1ccc2[nH]c(=O)c(CN(Cc3ccco3)Cc3nnnn3Cc3ccccc3)cc2c1	20	12	21	-1	-13	15	.	.	.	.
COc1cc(CNCCc2ccc(S(N)(=O)=O)cc2)ccc1OCc1ccc(Cl)cc1	15	54*	92*	75*	20	-24	40*	69*	-8	94*
CCN(C(=O)COC(=O)/C=C/c1cccc(Br)c1)C1CCS(=O)(=O)C1 (stereo not drawn)	5	15	41	23	-8	12	.	.	.	.
COc1ccc(Cc2c(-c3cccc(Cl)c3)nc3c(C)cc(Br)cn23)c(C)c1	4	.	30	18	-1	2	.	.	.	.
COc1cccc(-c2onc3ccc(C(C)=O)cc23)c1	11	1	-118	-131	2	18	.	.	.	.
Cc1cccc(CS(=O)(=O)c2ncc(Cl)c(C(=O)Nc3nnc(C(C)C)s3)n2)c1	52*	96*	106*	82*	92*	-87*	88*	50*	.	.	ABHD5-PLIN5 conf=90*;HNF4 split-luc=59*;Mdm2 MdmX conf-2=103*
CC(=O)Nc1cccc(C(=O)/C=C/c2ccc[nH]2)c1	6	-5	-112	-122	3	4	.	.	.	.
O=C(Nc1ccc(N2CCN(C(=O)c3cccs3)CC2)cc1)c1ccc([N+](=O)[O-])o1	5	72*	107*	98*	107*	-56*	80*	39*	99*	104*
COc1ccccc1N1CCN(CCC(=O)Nc2cccc(Cl)c2)CC1	1	5	0	4	6	-12	.	.	.	.
CSc1nnc(NC(=O)c2nc(S(=O)(=O)Cc3ccccc3F)ncc2Cl)s1	25*	100*	106*	68*	95*	-79*	57*	52*	24	106*	ABHD5-PLIN5 conf=86*;HNF4 split-luc=55*;Mdm2 MdmX conf-2=102*
COC(=O)c1c(NC(=O)COc2ccc(Cl)cc2)sc2c1CC(C)(C)NC2(C)C	5	95*	99*	52*	33	-57*	99*	0	9	99*
C#CC(=O)N(c1cccc(OC)c1)C(C(=O)NC1CCCC1)c1cccs1 (stereo not drawn)	23*	97*	106*	93*	94*	-97*	100*	52*	99*	104*	Mdm2 MdmX conf-2=103*
OCCN1CCN(CC(O)COc2ccc(C34CC5CC(CC(C5)C3)C4)cc2)CC1 (stereo not drawn)	36*	95*	114*	7	21	-43	73*	22	.	.	ABHD5-PLIN5 conf=15;HNF4 split-luc=5
CN(Cc1ccccc1)C(=O)c1ccc2nc([C@@H]3O[C@H](CO)[C@H](O)[C@H](O)[C@H]3O)[nH]c2c1	12	.	12	11	-1	1	.	.	.	.
O=C1c2ccccc2C(=O)c2c(NCc3cccnc3)cccc21	-1	31	-19	-150	-68	2	.	.	.	.
Cn1nc(C(=O)NCC(=O)Nc2ccc(F)c(F)c2F)c2ccccc2c1=O	3	41	-7	0	0	-4	.	.	.	.
C[C@@H]1CN([C@H](C)CO)S(=O)(=O)c2ccc(-c3ccc(C(=O)N(C)C)cc3)cc2O[C@H]1CN(C)C(=O)Cc1ccccn1	1	.	-4	-38	-16	4	.	.	.	.
O=C(CCl)N(C/C=C/c1ccccc1)c1ccc2c(c1)OCCO2	25*	79*	-59	-56	92*	-100*	67*	26	.	.	ABHD5-PLIN5 conf=24*;HNF4 split-luc=29*
Cc1ccc(-c2ccccc2)n1-c1ccc(C(=O)O)cc1	15	1	-9	10	16	7	.	.	.	.
